Most compounds without a hit are left out; they make up all but 2.4% or so of the library.
D2 ag-1: HTS Assay for Allosteric Agonists of the Human D2 Dopamine Receptor: Primary Screen for Agonists | D(2) dopamine receptor (Homo sapiens), P14416 | AID 485358, 2010 | activation, % at 2 µM | HEK293 T-REx D2 cells, calcium flux agonist mode | actives 0.53% (n = 340,000);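 active = activation over 3 SD above normal in the single-dose calcium agonist read, cut at about 30% in these data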
Target sequence (P14416 whole entry, looked up): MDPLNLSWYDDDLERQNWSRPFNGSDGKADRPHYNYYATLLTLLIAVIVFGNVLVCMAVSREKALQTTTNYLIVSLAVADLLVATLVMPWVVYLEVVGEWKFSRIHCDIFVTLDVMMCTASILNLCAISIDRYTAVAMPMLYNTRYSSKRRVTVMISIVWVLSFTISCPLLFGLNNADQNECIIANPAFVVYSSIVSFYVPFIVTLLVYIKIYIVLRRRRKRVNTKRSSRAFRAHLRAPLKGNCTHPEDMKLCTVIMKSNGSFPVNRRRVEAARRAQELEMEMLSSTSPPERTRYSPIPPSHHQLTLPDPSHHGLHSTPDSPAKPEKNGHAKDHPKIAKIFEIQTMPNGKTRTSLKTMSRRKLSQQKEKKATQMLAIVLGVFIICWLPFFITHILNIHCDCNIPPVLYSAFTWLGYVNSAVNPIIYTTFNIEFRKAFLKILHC
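Tetracycline-induced HEK293 T-REx cells with force-coupled D2 receptor, plated overnight at 30 C, loaded with no-wash calcium dye. After a 10 s baseline, compound was pin-added and calcium flux read kinetically for 180 s; calcium rises flagged agonists.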
D2 antag: HTS Assay for Allosteric Antagonists of the Human D2 Dopamine Receptor: Primary Screen for Antagonists; AID 485344, 2010; inhibition, % at 10 µM; actives 2% (n = 340,000); HEK293 TREx D2 cells, calcium flux, dopamine EC80; D(2) dopamine receptor (Homo sapiens), P14416; in the data active = inhibition above about 30%; inactive = below that, where a call was filed
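Tetracycline-induced HEK293 TREx cells expressing D2 receptor forced-coupled to calcium signalling, loaded with no-wash calcium dye. Compounds added and calcium flux read 180 s, then dopamine added at EC80 and read a further 180 s.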
D2 PAM-1: HTS Assay for Positive Allosteric Modulators of the Human D2 Dopamine Receptor: Primary Screen for Potentiators; D(2) dopamine receptor (Homo sapiens), P14416; HEK293 T-REx D2, calcium flux, EC20 dopamine potentiation; potentiation, % at 10 µM; actives 0.34% (n = 340,000); AID 485347, 2010;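 active = potentiation over 3 SD above the plate norm, cut at about 30% in these data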
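Cells plated with tetracycline inducer and held overnight at 30 C; calcium dye loaded 30–90 min at room temperature; baseline taken, compound added and read 180 s; EC20 dopamine then added and read 180 s.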
D2 PAM-2: Beta-Arrestin HTS for Positive Allosteric Modulators of the Human D2 Dopamine Receptor: Potentiators | potentiation, % (no concentration beside the values) | AID 624464, 2012 | actives 0.23% (n = 360,000) | DiscoveRx D2 beta-arrestin cells, luminescence, 90 min; 100% = 57 uM dopamine signal | D(2) dopamine receptor (Homo sapiens), P14416; in the data active = potentiation above about 50%
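PathHunter D2 cells, attached overnight at 37 deg C, received compound in DMSO plus dopamine at EC20 (50 nM final) for 90 min at 37 deg C. Beta-arrestin recruitment was read as luminescence after 1 h with detection reagent at ambient temperature.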
D2 ag-2: Beta-Arrestin HTS for Positive Allosteric Modulators of the Human D2 Dopamine Receptor: Agonists | activation, % (test concentration not listed) | DiscoveRx PathHunter D2 beta-arrestin, luminescence, 90 min; 100% = 57 uM dopamine signal | D(2) dopamine receptor (Homo sapiens), P14416 | actives 0.084% (n = 360,000); in the data active = activation above about 40%
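DiscoveRx PathHunter D2 beta-arrestin cells (2,100/well) attached overnight, then compound-stimulated 90 min at 37 C in HBSS/10 mM HEPES/0.1% Tween-20 buffer; beta-galactosidase complementation read by luminescence after 1 h at ambient temperature. Dopamine 57 uM final (EC100) as control.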
Each line names hits and unclear results; the compound was inactive in the other large screens.

COc1ccc(O)c(CNn2c(-c3ccc(Br)cc3)nc3ccccc3c2=O)c1	D2 antag 49.9
CC1CCCN(CCCNC(=O)c2ccc3c(c2)N(Cc2cccc(Cl)c2)C(=O)c2ccccc2S3(=O)=O)C1 (configuration not stated)	none (no result: D2 antag, D2 PAM-2, D2 ag-2)
O=C1c2ccccc2C(=O)N1CCc1nc(-c2ccccn2)no1	none (no result: D2 ag-1, D2 antag)
CCN(CC)c1ccc(/C=C2/C(=O)c3ccc(C(=O)O)cc3C2=O)cc1	D2 ag-1 84
O=C(NCCc1ccccc1)c1cnc2sc(N3CCCCCC3)nn2c1=O	none (no result: D2 antag, D2 PAM-2, D2 ag-2)
NS(=O)(=O)c1ccc(CCNc2nc3c(-c4cccc(F)c4)nnn3c3ccc(Cl)cc23)cc1	none (no result: D2 antag, D2 PAM-2, D2 ag-2)
CC(C)(C)C(=O)N1CCc2cc(-c3csc(N)n3)ccc21	D2 PAM-1 33
Cc1cc(OCCN2CCOCC2)ccc1Cl	D2 antag 46
CCOc1ccc(N(CC(=O)NCCc2ccc(Cl)cc2)S(=O)(=O)c2c(C)[nH]c(=O)[nH]c2=O)cc1	D2 PAM-1 32
CCOCCCNC(=O)c1ccc(NC(=O)N2CCCCc3ccccc32)cc1	none (no result: D2 antag, D2 PAM-2, D2 ag-2)
CCOc1ccccc1OCCN1CCC(Cc2ccccc2)CC1	D2 antag 64
COc1ccc(C)cc1NC(=O)c1cc2c(s1)-c1ccccc1SC2	none (no result: D2 antag, D2 PAM-2, D2 ag-2)
Cc1c(C(=O)N2CCCC2)sc(NC(=O)c2ccc(Cl)cc2)c1C#N	D2 antag 91
COc1ccc(CNC(=O)CCC(=O)N2CCN(C(C)=O)CC2)cc1	none
CCC(=O)c1ccc(OCC(=O)NCCCN2CCOCC2)cc1	none (no result: D2 ag-1, D2 antag, D2 PAM-1)
c1ccc(CNc2cnccn2)cc1	D2 PAM-1 41
CCN(CC)S(=O)(=O)c1cccc(C(=O)NCC2(N3CCOCC3)CCCCC2)c1	D2 antag 39.1
Cc1nn(C)c(C)c1/C=N/NC(=O)CCn1cc([N+](=O)[O-])cn1	D2 antag 32
O=C(Nc1ccc2c(c1)OCO2)C1CCCCC1	none
Cn1c(C(=O)NCCN2CCc3ccccc3C2)cc2c(=O)n(C)c3ccccc3c21	D2 antag 48
Cc1ccc(Cl)cc1N1CCN(S(=O)(=O)c2c(C(=O)N3CCOCC3)c(C)n(C)c2C)CC1	D2 antag 38
COc1cccc(-n2c(C)nc3c(cnn3-c3ccc(C)c(C)c3)c2=O)c1	none (no result: D2 antag, D2 PAM-2, D2 ag-2)
COc1ccc(N2CCN(C(=O)COC(=O)c3cccc(S(=O)(=O)Nc4cccc(C)c4)c3)CC2)cc1	D2 antag 40.2
CCN1CCc2c(sc(N)c2C#N)C1	D2 PAM-2 inconclusive, D2 ag-2 43.4 (no result: D2 PAM-1)
COc1ccccc1OCCC(=O)OCC(=O)Nc1ccc(Br)cc1	D2 antag 91
Cn1c(CCN2CCCCC2)nc2cc(NS(=O)(=O)c3ccc(F)cc3)ccc21	D2 antag 32.0
CCOc1ccc(-c2cnc(NCc3ccc(OC)cc3OC)n2C)cc1	none (no result: D2 antag, D2 PAM-2, D2 ag-2)
COc1cccc(Nc2nc3ccc(C)cc3nc2-n2nc(C)cc2C)c1	none (no result: D2 antag, D2 PAM-2, D2 ag-2)
CC(=O)N1C(C)(C)CC(=NOC(=O)c2ccc(C)cc2)CC1(C)C	D2 PAM-2 67, D2 ag-2 inconclusive
Cc1nc2ncnn2c(N2CCN(c3cccc(C(F)(F)F)c3)CC2)c1C	none (no result: D2 ag-1, D2 antag, D2 PAM-1)
Cc1cc(C(=O)O[C@H]2[C@H](C)NS(=O)(=O)[C@H]3C[C@@H]4C=C[C@]23O4)cc([N+](=O)[O-])c1	none
O=C(O)CCCC(=O)Nc1nc2n(n1)C(c1ccc(F)cc1)CC(c1ccc(Cl)cc1)N2 (configuration not stated)	D2 antag 32
COc1ccccc1/C=C\C(=O)NCC(=O)N/N=C/c1cccc(OC)c1O	D2 antag 49
COc1ccc(Cc2nc(-c3ccncc3)no2)cc1	D2 PAM-2 51.1

Source: PubChem
